Measured values taken from ChEMBL document CHEMBL4513216, “Probing the Open Global Health Chemical Diversity Library for Multistage-Active Starting Points for Next-Generation Antimalarials” (ACS Infect Dis, 2020).
About 8,600 (12%) of roughly 69,000 compounds showed an effect of 50% or more. Shown is part of a subset that was picked to be rich in strong results.

System: Plasmodium berghei
Assay: Screen against P. berghei liver stage (PbLuc), transformed with Luciferase, at 10uM
Assay type: functional, HepG2
Conditions: tested at 10 uM

SMILES | INHIBITION
Cc1cc(C(=O)N2CCC3(CCNCC3)CC2)c2cccc(C)c2n1 | 18.4%
COc1ncc(C2(O)CCN(Cc3cc(F)cc(F)c3)CC2)c(OC)n1 | 39.7%
COC(=O)[C@H](C)NC(=O)c1cc(-c2cccc(Cl)c2)no1 | 3.16%
Cc1cnc(N2CCOCC3(CCN(c4ccccn4)C3)C2)nc1 (stereo unspecified) | 34.4%
CSCC(=O)N1CCCC(n2ccnc2C(C)C)C1 (stereo unspecified) | 45.4%
COc1ccc(-c2csc(N)c2C#N)cc1 | 40.9%
CN1CC2(CCN(C(=O)c3ccc(-n4cnnc4)cc3Cl)CC2)OC1=O | -6.01%
CC(C)S(=O)(=O)N1CCC(c2cc3n(n2)[C@@H](C(F)(F)F)C[C@@H](C)N3)C1 (stereo partly specified) | 27.3%
Cn1ccnc1SC1CCc2ccccc2NC1=O (stereo unspecified) | 4.07%
Cc1ccc(NC(=O)Nc2c[nH]c(=O)[nH]c2=O)c(C)c1 | 50.8%
CCc1cnc(C)nc1NCCSc1nnc(C)n1CC | 55.7%
O=C(NCC1CC1)[C@H]1C[C@@H]2CCN(Cc3nccs3)C[C@@H]2O1 | 25%
CS(=O)(=O)CCC(=O)N(Cc1c(F)cccc1F)C1CCCC1 | 55%
COc1ccc(C2CCCN2Cc2nnnn2C2CC2)cc1OC (stereo unspecified) | 19.7%
COc1cccc(-c2n[nH]cc2CNC2CCC(O)CC2)c1 (stereo unspecified) | 19.4%
CCC(Nc1nc(C(C)C)nc2c1cnn2C)c1ccc(O)cc1 (stereo unspecified) | 15.5%
O=C(c1cnccn1)N1CCC2(CC1)CCN(Cc1ccccn1)C2=O | 53.2%
CC(c1ccco1)N(C(=O)Cn1nc2n(c1=O)CCCCC2)C1CC1 (stereo unspecified) | 5.94%
CCOCC(=O)N1CCCn2c(CN3CCCCC3)nnc2C1 | -1.15%
Cc1cc(C)nc(N2CCC(c3cncc(-n4ccnc4)n3)CC2)n1 | 66.4%
COc1ccc(CN(Cc2cnc(N)nc2)CC2CCCO2)c(OC)c1 (stereo unspecified) | 23.2%
CCn1ncc2c1CCCC2NCc1cccc2c1OCCCO2 (stereo unspecified) | 40%
O=C(O)c1ccc2c(CN3CCCC3)c[nH]c2c1 | 42.3%
O=C(Nc1ccc(-c2cnc(NCCO)nc2)cc1)[C@@H]1CCCCN1 | 23.4%
COC(=O)c1ccc(N2CCN(C(=O)c3cc(C)no3)C(C)C2)cc1 (stereo unspecified) | -11.4%
O=C(NCCN1CCCCCC1=O)c1ccc(=O)[nH]n1 | 33.7%

SMILES | INHIBITION
Cc1nc(CN2CCCC(N(C)Cc3nc(C)c(C)o3)C2)no1 (stereo unspecified) | -31.8%
Cc1cc(CN2CCC(c3cc(Cc4ccccc4)n[nH]3)CC2)[nH]n1 | 30.9%
c1cncc(COC[C@@H]2CCC[C@]23CNCCO3)c1 | 22.2%
C[C@H]1C[C@@H]2CCN(Cc3ccccn3)C[C@H]2O1 | 15.9%
NC(=O)c1cnn2c(C3CCN(CCO)CC3)ccnc12 | 14.55%
CC(=O)NCc1ccc(C(=O)NC2CCc3nc(C)cn3C2)o1 (stereo unspecified) | 17.945%
Cc1cccc(N2CC3(CCN(c4nncs4)C3)CC2=O)c1 (stereo unspecified) | 14.5%
CN(Cc1c(F)cccc1Cl)C(=O)CN(C)C1CCc2ccccc21 (stereo unspecified) | 85.1%
COc1ccc(S(=O)(=O)NC2(CC(N)=O)CCC2)cc1 | 42.7%
O=C(NC1(c2nccs2)CCCC1)c1[nH]nc(C2CC2)c1Cl | 56.6%
CC1(C)Cc2ccc(C(=O)NC3CCS(=O)(=O)C3)c(O)c2O1 (stereo unspecified) | 36.8%
COc1ccc(N2CCN(C(=O)Cn3nc(C)c(Cl)c3C)CC2)cc1 | 7.44%
Cc1nc2cc(C3CCN(Cc4cccc(F)c4F)C3)nn2c(O)c1C.O=C(O)CC(O)(CC(=O)O)C(=O)O (stereo unspecified) | 90.4%
CC(C(=O)N1CCC(Nc2cccnn2)CC1)n1ccnc1 (stereo unspecified) | 23.4%
COCC1CN(Cc2ccsc2)Cc2cnn(C)c21 (stereo unspecified) | -0.371%
CCOc1cccc(CCNC(=O)Cc2ccn[nH]2)n1 | 61.8%
Cc1nn2c(NC(=O)CSc3ncccn3)csc2nc1=O | 3.77%
Cc1cnc2n(c1=O)C(CC(=O)NCc1ccc(Cl)cc1)CS2 (stereo unspecified) | 61.2%
Cc1cccc(NC(=O)C(C)Oc2ccc3c(c2)OCO3)n1 (stereo unspecified) | 53.7%
Clc1ccc(CN2CCC3(CC2)CC(c2cccnc2)=NO3)cc1 | 46.6%
CCS(=O)(=O)CCNC(=O)c1cc2n(n1)CCCO2 | -16.3%
Cc1cnc(C)c(Oc2ccc(Cl)c(CN3CCCC3)c2Cl)n1 | 90.3%
N#Cc1cccc(NS(=O)(=O)c2ccc(C(=O)O)cc2F)c1 | 45.7%
Cc1cc(C)c(CNC(=O)CC2CCCO2)c(=O)[nH]1 (stereo unspecified) | 14.55%
Cc1nn(C)c(C)c1CNCc1ccc(N2CCOCC2)nc1 | 32.8%
